Data reported in PubChem BioAssay AID588477 (NMMLSC, 2011).
Values without a mark were called inactive. Calls of active or inactive are those of the source.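 How the source made its calls: active means valid curve fit with half-effect dose at most 10 µM and total binding change across doses of 30 points or more; inactive means the rest.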

Experiment: inhibitors of Bodipy-GTP binding across eight GTPases, SAR follow-up, selectivity assay for Cdc42 probe extension project, biochemical, round 1 SAR, Mg buffer, multiplex flow cytometry (AID 588477)
Conditions: GST-GTPase beads, Rac constitutively active; series mostly up to 100 µM; percent response (remaining binding): at the top concentration

SMILES	percent response (remaining binding)	outcome
NS(=O)(=O)c1ccc(N2N=C(c3ccccc3)CC2c2ccccc2)cc1 (stereo not drawn)	89.5%	
COc1ccc(C2CC(c3ccccc3)=NN2c2ccc(S(N)(=O)=O)cc2)cc1 (stereo not drawn)	87.9%	
O=C(C#Cc1ccccc1)c1cccc([N+](=O)[O-])c1		inactive
